Test results taken from PubChem BioAssay (NCATS).
Inconclusive results are not listed. Active and inactive are the calls of the source. Calls follow the shape of the dose curve; as a rule, active = well fitted cell-killing curve with a large enough effect; inconclusive = small, poorly fitted or top-dose-only effect; inactive = flat fitted curve, though single readings scatter.

Assay: qHTS of pediatric cancer cell lines to identify multiple opportunities for drug repurposing: Primary screen for BT-37 cells (AID 1347094);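 as to activity change, negative = cytotoxic: plate controls were DMSO for no effect and bortezomib for full effect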
Conditions: BT-37 viability, CellTiter-Glo luminescence, 48 h; series mostly up to 57.3 µM; activity change, negative = cytotoxic: at the top concentration
Excerpt: Drug repurposing or repositioning has been offered as a strategy for drug development in oncology programs. This approach has special potential for childhood cancers and other rare or orphan diseases, where the expected return on new drug development has been a disincentive to pharmaceuticals. […] In this project we exploit the poly-pharmacology of drugs to discover new indications via phenotypic screening of a panel of 19 well-characterized cell lines derived from solid tumors seen in children and adolescents. The goal is to identify approved drugs with previously unrecognized anticancer properties that has the potential to reveal new mechanisms and biological processes involved in carcinogenesis or drug resistance. We employed a titration-based paradigm (quantitative high-throughput screening or qHTS), where all compounds were tested at multiple concentrations for their effect on cell viability. Concentration-response curves (CRCs) were derived directly from the primary screen, and both potency and efficacy values were used to identify compounds with robust bioactivity profiles. We screened the NIH Chemical Genomics Center (NCGC) Pharmaceutical Collection (NPC) and Mechanism Interrogation Plate (MIPE) small molecule collections of approved and investigational compounds against these cell lines; and measured metabolically active cells after 48 hours of compound treatment as a proxy for cell viability. […] Assay Submitter: Nathalia J. Martinez, National Center for Advancing Translational Sciences, National Institutes of Health, Rockville, MD, USA; email: natalia.martinez@nih.gov Shen, M et al. Quantitative high-throughput phenotypic screening of pediatric cancer cell lines identifies multiple opportunities for drug repurposing. Oncotarget 2017 Dec 19;9(4):4758-4772. PMID 29435139.
The cells were obtained from University of North Carolina (UNC), Pediatric Preclinical Testing Program (PPT), and Coriell Institute (CI). qHTS cell viability assay: Cells were assayed in growth media at a density of 500-1,000 cells/well. Five microliters of cells were dispensed into 1,536-well, white, solid-bottom, TC-treated plates (Greiner Bio One) using a multidrop dispenser and incubated at 37 degrees C, 5% CO2, under a humidified atmosphere for 5 hours. Twenty-three nanoliters of compounds and controls (neutral control DMSO or positive control bortezomib at final concentration of 2.3 µM) were subsequently transferred by Kalypsys pintool. For primary screens, the MIPE collection was tested at 11-point dilutions (final concentrations range from 0.78 nM to 46 µM) and the NPC collection at 8-point dilutions (final concentrations range from 0.59 nM to 46 µM). Compounds tested in follow-up screens were assayed at 11-point dilutions. Cells were incubated for 48 hours, followed by addition of 3 µL of CellTiter-Glo (Promega). After a 15 min incubation at room temperature, samples were analyzed for luminescence intensity using a ViewLux High-throughput CCD imager equipped with clear filters.
Potency is read from the fitted curve at half-maximal effect.

Compound	activity change, negative = cytotoxic	Potency
Nc1ccc(S(=O)(=O)NCc2ccccc2)cc1	-3.7% (inactive)	
Cc1cccc(C)c1NC(=O)CN1CCCCCC1	6.19% (inactive)	
CC(C)(Cc1c[nH]c2ccccc12)NCC(O)COc1ccccc1C#N (stereo not given)	-19.9% (inactive)	
OCc1ccccn1	1.38% (inactive)	
Cc1ccc(-c2ncc(Cl)cc2-c2ccc(S(C)(=O)=O)cc2)cn1	2.38% (inactive)	
CN(C)CCOC(c1ccc(Cl)cc1)c1ccccn1 (stereo not given)	-5.3% (inactive)	
CN(C)CCN1C(=O)c2ccccc2N(C)c2ccccc21	-6.21% (inactive)	
N=C(N)N1CCc2ccccc2C1	-4.38% [at 6.03 µM] (inactive)	
CC1=C(C(=O)O)N2C(=O)[C@@H](NC(=O)[C@H](N)c3ccccc3)[C@H]2SC1	5.67% (inactive)	
OC1C(O)C(O)C(O)C(O)C1O (stereo not given)	1.51% (inactive)	
CCCCCCCCNC(C)C(O)c1ccc(SC(C)C)cc1 (stereo not given)		27.6 µM (active)
O=C(O)c1ccc(S(=O)(=O)N(Cl)Cl)cc1	10.9% (inactive)	
NS(=O)(=O)Cc1noc2ccccc12	3.64% (inactive)	
N#CCC(=O)NN	13% (inactive)	
CC(C)Nc1cccnc1N1CCN(C(=O)c2cc3cc(NS(C)(=O)=O)ccc3[nH]2)CC1	-8.57% (inactive)	
N#C/C(=C1\SCC(c2ccccc2Cl)S1)n1ccnc1 (stereo not given)	-5.76% (inactive)	
COc1cc(NS(=O)(=O)c2ccc(N)cc2)ncn1	6.17% (inactive)	
O=C(O)CCC(=O)Nc1ccc(S(=O)(=O)Nc2nccs2)cc1	-4.77% (inactive)	
CCN1/C(=C/C=C/c2sc3ccccc3[n+]2CC)Sc2ccccc21		1.35 µM (active)
Nc1nc(-c2ccccc2)c(Br)c(=O)[nH]1	-2.82% (inactive)	

Compound	activity change, negative = cytotoxic	Potency
C=CCN1CCc2nc(N)sc2CC1	2.6% (inactive)	
CC(=O)Nc1ccc(CC(=O)O)cc1	1.74% (inactive)	
O=C(O)CCNC(=O)c1ccccc1	0.194% (inactive)	
CN(CCCN1c2ccccc2CCc2ccccc21)CC(=O)c1ccc(Cl)cc1	4.04% (inactive)	
O=C(O)Cc1csc(-c2ccc(Cl)cc2)n1	-4.27% (inactive)	
C#C[C@]1(O)CC[C@H]2[C@@H]3[C@H](C)CC4=C(CCC(=O)C4)[C@H]3CC[C@@]21C	2.06% (inactive)	
Cc1cccc(C)c1NC(=O)c1ccccc1C(=O)O	6.49% (inactive)	
C=C[C@@]1(C)CC(=O)[C@]2(O)[C@@]3(C)[C@@H](O)CCC(C)(C)[C@@H]3[C@H](O)[C@H](OC(C)=O)[C@@]2(C)O1	11.6% (inactive)	
CC(=O)Oc1ccc(C)cc1	12% (inactive)	
CCCCCCCCCCCCCCCCO	7.88% (inactive)	
O=C1[C@H](CC[C@H](O)c2ccc(F)cc2)[C@@H](c2ccc(O)cc2)N1c1ccc(F)cc1	-0.827% (inactive)	
N[C@H](C(=O)O)[C@@H](O)c1ccc(O)c(O)c1	18.7% (inactive)	
CCCCCCCC/C=C\CCCCCCCCN	17.9% (inactive)	
O=C(CCN1CCN2CCCC2C1)N1c2ccccc2Sc2ccc(Cl)cc21 (stereo not given)	-13.5% [at 20.1 µM] (inactive)	
CCOc1cc(OCC)c(C(=O)CCC(=O)O)cc1OCC	9.04% (inactive)	
CCOC(=O)[C@H](CCc1ccccc1)N[C@@H](C)C(=O)N1[C@H](C(=O)O)C[C@@H]2CCC[C@@H]21	3.88% (inactive)	
CO[C@]12C[C@@H](COC(=O)c3cncc(Br)c3)CN(C)[C@@H]1Cc1cn(C)c3cccc2c13	-7.23% (inactive)	
COc1ccccc1N1CCN(CCCCNC(=O)c2ccc(-c3ccc(C(C)=O)cc3)cc2)CC1	-10.4% (inactive)	
O=S(c1cc(Cl)cc(Cl)c1O)c1cc(Cl)cc(Cl)c1O	-6.81% (inactive)	
COc1cc(O)c(C(=O)c2ccccc2)cc1S(=O)(=O)O	2.67% (inactive)	
